From PubChem BioAssay (NCATS)
Inconclusive results are not listed. Entries that show only a call come without a potency. The source made the active and inactive calls. The call rests on the fitted dose curve; in most records, active means well fitted cell-killing curve with a large enough effect; inconclusive means small, poorly fitted or top-dose-only effect; inactive means flat fitted curve, though single readings scatter.

What was measured:
[1] = Cell Viability - LYMP2-017 (AID 972); conditions: LYMP2-017 lymphoblastoid cell viability; series mostly up to 92.2 µM; further: nearly all actives have a fitted effect of over 55% in size; further: potency means the concentration at half of the fitted maximal effect
Method in brief: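 Cytotoxicity is scored as a concentration-dependent drop in cellular ATP in a human lymphoblastoid line after 24 hr treatment at 37 C. Values are AC50s from Hill-equation modelling.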

[2] = Cell Viability - LYMP2-023 (AID 975); conditions: LYMP2-023 lymphoblastoid cell viability; series mostly up to 92.2 µM; further: nearly all actives have a fitted effect of over 55% in size; further: potency means the concentration at half of the fitted maximal effect
Method in brief: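 Steps: seed 2500 human lymphoblastoid cells per well, incubate 5 hr at 37 C, add compound for 24 hr at 37 C, add CellTiter-Glo, hold 30 min at room temperature, read luminescence. AC50 derived by Hill modelling.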

[3] = Cell Viability - LYMP2-006 (AID 978); conditions: LYMP2-006 lymphoblastoid cell viability, qHTS; series mostly up to 92.2 µM; further: nearly all actives have a fitted effect of over 60% in size; further: potency means the concentration at half of the fitted maximal effect
Method in brief: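 Cells are seeded at 2500 per well and rested 5 hr at 37 C. Compounds are added across a concentration series for 24 hr at 37 C, after which ATP is quantified by luciferase luminescence.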

[4] = Cell Viability - LYMP2-007 (AID 979); conditions: LYMP2-007 lymphoblastoid cell viability; series mostly up to 92.2 µM;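 further: cells exposed to compound for 24 h before reading; nearly all actives have a fitted effect of over 60% in size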; further: potency means the concentration at half of the fitted maximal effect
Method in brief: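 Cells are seeded at 2500 per well and rested 5 hr. Compounds are then added over a concentration series for 24 hr at 37 C. CellTiter-Glo is added for 30 min at room temperature before luminescence reading.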

[5] = Cell Viability - LYMP2-008 (AID 980); conditions: LYMP2-008 lymphoblastoid cell viability, qHTS; series mostly up to 92.2 µM; further: nearly all actives have a fitted effect of over 60% in size; further: potency means the concentration at half of the fitted maximal effect
Method in brief: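 Cells seeded at 2500/well and rested 5 hr at 37 C; compounds added over a concentration range and incubated 24 hr at 37 C; CellTiter-Glo added, 30 min at room temperature; luminescence read and AC50 fitted with Hill model.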

[6] = Cell Viability - LYMP2-010 (AID 981); conditions: LYMP2-010 lymphoblastoid cell viability, qHTS; series mostly up to 92.2 µM; further: nearly all actives have a fitted effect of over 55% in size; further: potency means the concentration at half of the fitted maximal effect
Method in brief: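 Steps: seed 2500 LYMP2-010 cells per well; incubate 5 hr at 37 C; add compound; incubate 24 hr at 37 C; add CellTiter-Glo, wait 30 min at room temperature; read luminescence. Concentration-response fitted to Hill equation for AC50.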

[7] = Cell Viability - LYMP2-012 (AID 982); conditions: LYMP2-012 lymphoblastoid cell viability qHTS; series mostly up to 92.2 µM;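 further: cellular ATP by luciferase luminescence where a drop means cytotoxicity; cells exposed to compound for one day before reading; nearly all actives have a fitted effect of over 55% in size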; further: potency means the concentration at half of the fitted maximal effect
[8] = Cell Viability - LYMP2-014 (AID 983); conditions: LYMP2-014 lymphoblastoid cells, viability qHTS; series mostly up to 92.2 µM; further: nearly all actives have a fitted effect of over 50% in size; further: potency means the concentration at half of the fitted maximal effect
Method in brief: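 Cells are plated at 2500/well and left 5 hr at 37 C. Compounds are added across a concentration range and incubated 24 hr at 37 C in complete medium. CellTiter-Glo is added, and luminescence is read after 30 min at room temperature.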

[9] = Cell Viability - LYMP2-016 (AID 984); conditions: LYMP2-016 lymphoblastoid cell viability, qHTS; series mostly up to 92.2 µM; further: nearly all actives have a fitted effect of over 55% in size; further: potency means the concentration at half of the fitted maximal effect
Method in brief: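 Cells were seeded at 2500 per well and rested 5 hr before a 24 hr compound exposure at 37 C. Viability was then gauged as cellular ATP by luciferase luminescence, with AC50 values fitted to the Hill equation.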

[10] = Cell Viability - LYMP2-018 (AID 985); conditions: LYMP2-018 lymphoblastoid cells, viability (qHTS); series mostly up to 92.2 µM; further: nearly all actives have a fitted effect of over 50% in size; further: potency means the concentration at half of the fitted maximal effect
Method in brief: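 Seed 2500 lymphoblastoid cells per well, incubate 5 hr at 37 C, add compound and incubate 24 hr at 37 C, add CellTiter-Glo, wait 30 min at room temperature, then read luminescence.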

[11] = Cell Viability - LYMP2-020 (AID 986); conditions: series mostly up to 92.2 µM; further: nearly all actives have a fitted effect of over 55% in size; further: potency means the concentration at half of the fitted maximal effect
Method in brief: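 Seed 2500 cells per well and incubate 5 hr at 37 C. Add compounds at a concentration series and incubate 24 hr at 37 C. Add CellTiter-Glo, wait 30 min at RT, read luminescence, and fit a Hill curve for AC50.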

[12] = Cell Viability - LYMP2-022 (AID 987); conditions: LYMP2-022 lymphoblastoid cell viability; series mostly up to 92.2 µM; further: nearly all actives have a fitted effect of over 55% in size; further: potency means the concentration at half of the fitted maximal effect
Method in brief: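 Cells were seeded at 2500 per well, rested 5 hr at 37 C, and treated with titrated compounds for 24 hr at 37 C. Cellular ATP was then quantified by luciferase luminescence, and AC50 values were derived from Hill-modelled concentration-response curves.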

[13] = Cell Viability - LYMP2-024 (AID 988); conditions: LYMP2-024 lymphoblastoid cell viability; series mostly up to 92.2 µM; further: nearly all actives have a fitted effect of over 60% in size; further: potency means the concentration at half of the fitted maximal effect
Method in brief: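 qHTS cytotoxicity, human lymphoblastoid line, complete medium; 24 h cpd treatment, 37 C; CellTiter-Glo ATP luminescence readout; tetraoctylammonium bromide positive control; AC50 via Hill fit.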

[14] = Cell Viability - LYMP1-002 - Assay at 24 hr (AID 993); conditions: LYMP1-002 lymphoblastoid cells viability; series mostly up to 92.2 µM; further: potency means the concentration at half of the fitted maximal effect
Method in brief: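 Acute toxicity is measured as concentration-dependent loss of cellular ATP in a human lymphoblastoid line (Coriell LYMP1-002) after 24 h treatment in complete medium. ATP is quantified by luciferase luminescence and AC50 derived by Hill modelling.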

[15] = Cell Viability - LYMP2-025 (AID 976); conditions: LYMP2-025 lymphoblastoid cell viability; series mostly up to 92.2 µM
Method in brief: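 Acute cytotoxicity is scored as a concentration-dependent fall in intracellular ATP, measured by luciferase luminescence, in human lymphoblastoid LYMP2-025 cells exposed to compound for 24 hours at 37 C. AC50 values come from standard Hill fits.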

[16] = Cell Viability - LYMP2-002 (AID 977); conditions: LYMP2-002 lymphoblastoid cell viability, qHTS; series mostly up to 92.2 µM;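 further: compound exposure lasted 24 h at 37 °C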
Method in brief: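 In this qHTS viability screen, 2500 human lymphoblastoid cells per well receive compound for 24 hr at 37 C, and luciferase-based ATP luminescence gives the viability signal. Tetraoctylammonium bromide serves as positive control.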

[17] = Cell Viability - LYMP2-026 (AID 989); conditions: LYMP2-026 lymphoblastoid cell viability, qHTS; series mostly up to 92.2 µM; further: nearly all actives have a fitted effect of over 50% in size
Method in brief: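 Cells are seeded at 2500 per well and held 5 hr at 37 C. Compounds are added in concentration series for 24 hr, then CellTiter-Glo reagent is applied and luminescence read.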

[18] = Cell Viability - LYMP1-002 - Assay at 40 hr (AID 994); conditions: LYMP1-002 lymphoblastoid cell viability; series mostly up to 92.2 µM; further: nearly all actives have a fitted effect of over 60% in size; further: potency means the concentration at half of the fitted maximal effect
Method in brief: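 Cells are plated at 2500 per well and rested 5 hr at 37 C. Compounds are added and incubated 40 hr at 37 C. CellTiter-Glo reagent is added for 30 min at room temperature before luminescence is read.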

Compound	Potency [1]	Potency [2]	Potency [3]	Potency [4]	Potency [5]	Potency [6]	Potency [7]	Potency [8]	Potency [9]	Potency [10]	Potency [11]	Potency [12]	Potency [13]	Potency [14]	outcome [15]	outcome [16]	outcome [17]	Potency [18]
C=C1C(CCl)(CCl)C2(Cl)C(Cl)C(Cl)C1(Cl)C2(Cl)Cl (configuration not stated)	50.1 µM (active)	50.1 µM (active)	50.1 µM (active)	39.8 µM (active)	31.6 µM (active)	39.8 µM (active)	39.8 µM (active)	50.1 µM (active)	50.1 µM (active)	50.1 µM (active)	50.1 µM (active)	39.8 µM (active)	39.8 µM (active)	50.1 µM (active)				
COC(=O)c1ccccc1O	inactive	inactive	inactive	inactive	inactive	inactive	inactive	inactive	inactive	inactive	inactive	inactive	inactive	inactive	inactive	inactive	inactive	inactive
OCC(O)CO	inactive	inactive	inactive	inactive	inactive	inactive	inactive	inactive	inactive	inactive	inactive	inactive	inactive	inactive	inactive	inactive	inactive	inactive
O=P(O)(O)O	inactive	inactive	inactive	inactive	inactive	inactive	inactive	inactive	inactive	inactive	inactive	inactive	inactive	inactive	inactive	inactive	inactive	inactive
O=c1n(CC2CO2)c(=O)n(CC2CO2)c(=O)n1CC1CO1 (configuration not stated)	39.8 µM (active)	39.8 µM (active)	39.8 µM (active)	39.8 µM (active)		25.1 µM (active)	25.1 µM (active)		31.6 µM (active)	15.8 µM (active)	25.1 µM (active)	31.6 µM (active)	39.8 µM (active)	39.8 µM (active)				7.94 µM (active)
CCOC(C)OCC	inactive	inactive	inactive	inactive	inactive	inactive	inactive	inactive	inactive	inactive	inactive	inactive	inactive	inactive	inactive	inactive	inactive	inactive
Oc1ccc(/C=C/c2cc(O)cc(O)c2)cc1	inactive	inactive	inactive	inactive	inactive	inactive	inactive	inactive	inactive	inactive	inactive	inactive	inactive	inactive	inactive	inactive	inactive	
CC1=CCC2CC1C2(C)C (configuration not stated)	inactive	inactive	inactive	inactive	inactive	inactive	inactive	inactive	inactive	inactive	inactive	inactive	inactive	inactive	inactive	inactive	inactive	inactive
CO/N=C(/C(=O)N[C@@H]1C(=O)N2C(C(=O)O)=C(COC(N)=O)CS[C@H]12)c1ccco1	inactive	inactive	inactive	inactive	inactive	inactive	inactive	inactive	inactive	inactive	inactive	inactive	inactive	inactive	inactive	inactive	inactive	inactive
